# PubChem BioAssay (Tox21)
# Active and inactive are the calls of the source. A call without a number means that no potency is given here. Calls come from the whole dose curve; as a rule, active = well fitted inhibition curve with a large enough effect in the repeat runs (not every such curve was filed as active); inconclusive = weak or mixed curves; inactive = flat fitted curve, though single readings scatter.
# Biological target: Thyrotropin-releasing hormone receptor (Homo sapiens) (UniProt P34981)
# Assay: qHTS assay to identify small molecule antagonists of the thyrotropin-releasing hormone receptor (TRHR) signaling pathway (AID 1346877)
# Conditions: TRHR-HEK293, TRH-induced calcium fluorescence, antagonist mode; series mostly up to 51.3 µM
# Source text: National Center for Advancing Translational Sciences [NCATS]
# NIH Chemical Genomics Center [NCGC]
# U.S. Environmental Protection Agency [EPA]
# National Institutes of Environmental Health Sciences [NIEHS]
# National Toxicology Program [NTP]
# U.S. Food and Drug Administration [FDA]
# Thyrotropin-releasing hormone (TRH) receptor (TRHR) is a G-protein-coupled receptor which binds the tripeptide thyrotropin releasing hormone. TRHR is found in the brain and, when bound by TRH, acts (through phospholipase C) to increase intracellular inositol trisphosphate. It plays a crucial role in the anterior pituitary where it controls the synthesis and secretion of thyroid stimulating hormone and prolactin. The TRHR-Hek293 assay is a cell-based assay, and it has the potential to screen G protein-coupled receptors. A compound/drug can either activate (agonist) or suppress (antagonist) GPCRs that can be monitored by levels of intracellular calcium. In this assay, the Tox21 10K compound library was screened to identify potential TRHR antagonists.
# Tox21 Assay Protocol Summary:
# The TRHR-Hek293 cells were dispensed at 1500cells/4uL/well in 1536-well black-clear bottom plates using a Multidrop dispenser. After the assay plates were incubated at a 37 C/5% CO2 incubator for 18 hours, 4 uL of Dye-Loading Solution was added to each well. The plates were incubated at 37 C for 2 hours. For agonist mode, 23 nL of compounds dissolved in DMSO, positive controls or DMSO only was transferred to the assay plate by a pin tool. The fluorescence intensity in the plates was measured using FDSS 7000EX kinetic plate reader for 3 min at 1 sec intervals. For antagonist mode, 23 nL of compounds dissolved in DMSO, positive controls or DMSO only was transferred to the assay plate by a pin tool. After 5 min incubation at room temperature, 1 uL of TRH was added on the top of the cell/compound mixtures to achieve a final agonist concentration of 1 nM. The fluorescence intensity in the plates was measured using FDSS 7000EX kinetic plate reader for 3 min at 1 sec intervals. Each test compound was measured at 15 concentrations and in triplicates.
# Thyrotropin-releasing hormone receptor (Homo sapiens), sequence (P34981 whole entry, looked up): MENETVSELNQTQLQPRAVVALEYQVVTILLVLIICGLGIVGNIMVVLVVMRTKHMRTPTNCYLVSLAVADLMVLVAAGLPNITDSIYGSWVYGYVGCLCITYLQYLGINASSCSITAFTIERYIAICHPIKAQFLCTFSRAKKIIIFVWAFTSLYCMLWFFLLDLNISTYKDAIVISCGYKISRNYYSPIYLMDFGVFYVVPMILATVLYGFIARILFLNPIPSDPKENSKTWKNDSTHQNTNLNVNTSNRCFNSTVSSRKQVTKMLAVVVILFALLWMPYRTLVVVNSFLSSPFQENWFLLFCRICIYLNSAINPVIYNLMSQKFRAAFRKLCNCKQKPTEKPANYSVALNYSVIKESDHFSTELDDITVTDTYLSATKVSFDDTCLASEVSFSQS
row,Structure (SMILES),Potency
1,NC(N)=S,inactive
2,OCCOCCOCCOCCOCCO,inactive
3,C1CCCNCC1,inactive
4,CC(=O)OCc1ccc2c(c1)OCO2,inactive
5,Oc1ccc(Cc2ccccc2O)cc1,inactive
6,COc1c(Cl)ccc(Cl)c1C(=O)O,inactive
7,O=Cc1ccc(CO)o1,inactive
8,Cc1cc(C)c(O)c(C)c1,inactive
9,OCc1ccc(Cl)cc1Cl,inactive
10,Cc1ccc([N+](=O)[O-])cc1N,inactive
11,OC[C@H]1O[C@@H](Oc2ccc(O)cc2)[C@H](O)[C@@H](O)[C@@H]1O,inactive
12,CCCCCCCCC(=O)O,inactive
13,Brc1ccc(Oc2ccc(Br)cc2)cc1,inactive
14,CCCN(CCC)C(=O)SCC,inactive
15,O=C(O)C1=NN(c2ccc(S(=O)(=O)O)cc2)C(=O)C1,inactive
16,CCc1cccc(O)c1,inactive
17,O=C1C(N(CO)C(=O)NCO)N(CO)C(=O)N1CO (stereo not given),inactive
18,C[n+]1ccn(CCO)c1,inactive
19,CCOC(=O)CC(=O)OCC,inactive
20,CC(C)(CO)CO,inactive

row,Structure (SMILES),Potency
1,O=C(NCC1CCCCN1)c1cc(OCC(F)(F)F)ccc1OCC(F)(F)F (stereo not given),inactive
2,CC1(C)C(=O)N(Cl)C(=O)N1Cl,inactive
3,COC(=O)CCCCC(=O)OC,inactive
4,O=[N+]([O-])c1ccccc1C(F)(F)F,inactive
5,CC(=O)Nc1ccc(CC(=O)O)cc1,inactive
6,O=C(Cl)c1ccc(C(=O)Cl)cc1,inactive
7,OB(O)O,inactive
8,O=C1OC(=O)c2c(Cl)c(Cl)c(Cl)c(Cl)c21,inactive
9,CC(=O)OCCC(C)C,inactive
10,COC(=O)OC,inactive
11,COc1ccc([C@@H]2CC(=O)c3c(O)cc(O[C@@H]4O[C@H](CO[C@@H]5O[C@@H](C)[C@H](O)[C@@H](O)[C@H]5O)[C@@H](O)[C@H](O)[C@H]4O)cc3O2)cc1OC,inactive
12,O=c1c(O)c(-c2ccc(O)c(O)c2)oc2cc(O)cc(O)c12,inactive
13,CC(=O)OC(C)(C)C1CC=C(C)CC1 (stereo not given),inactive
14,Nc1cccc(C(F)(F)F)c1,inactive
15,CC/C=C(\C(=O)N[C@@H]1C(=O)N2C(C(=O)OCOC(=O)C(C)(C)C)=C(COC(N)=O)CS[C@H]12)c1csc(N)n1,inactive
16,NC(=O)NC(N)=O,inactive
17,CN=C(NC#N)NCCSCc1nc[nH]c1C,inactive
18,N#CCC(=O)O,inactive
19,COc1c2ccoc2cc2oc(=O)ccc12,inactive
20,CC(C=O)Cc1ccc(C(C)(C)C)cc1 (stereo not given),inactive
